According to the supplement of paper PMC10849652:
The full data set covers some 7,900 targets. This sample favours those with a hit. About 0.6% of all pairs of compound and target were hits.

compound: c1cn2cc(-c3ccc4cn[nH]c4c3)nc(Nc3ccc(N4CCOCC4)cc3)c2n1 [entospletinib]; test: log2 fold change, soluble protein after heating vs DMSO (PISA); higher = thermal stabilisation; K562 cells, 10 uM, 30 min; active = over 0.2 and 3.5 SD of the protein, either way, in both replicates (recomputed)
In short: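 K562 cells at 2×10^6 cells/mL were treated for 30 min with 10 μM compound, and aliquots were heated for 3 min over 48°C-58°C before pooling. Extraction used PBS with 0.5% NP-40 at 4°C, and soluble protein was the supernatant after 21,000xg for 90 min, measured by TMTpro 16plex LC-MS/MS with channel sums equalised. Thermal stability values, relative to control samples and from duplicates, are log2 fold changes.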

UniProt Q9NXF7, sequence (Q9NXF7 whole entry, looked up): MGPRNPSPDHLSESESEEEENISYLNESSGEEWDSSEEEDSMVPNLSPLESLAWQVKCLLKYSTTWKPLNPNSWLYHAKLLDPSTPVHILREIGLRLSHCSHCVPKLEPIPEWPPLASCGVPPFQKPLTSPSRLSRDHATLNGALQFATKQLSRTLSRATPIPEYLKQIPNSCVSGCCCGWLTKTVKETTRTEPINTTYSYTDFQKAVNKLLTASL
UniProt P06730, sequence (P06730 whole entry, looked up): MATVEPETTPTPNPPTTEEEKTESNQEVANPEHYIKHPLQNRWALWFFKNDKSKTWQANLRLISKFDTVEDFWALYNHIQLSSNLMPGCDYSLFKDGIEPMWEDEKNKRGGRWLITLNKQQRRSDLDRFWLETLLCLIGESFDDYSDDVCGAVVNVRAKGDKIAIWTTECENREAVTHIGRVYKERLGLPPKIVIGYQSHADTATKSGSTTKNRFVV
UniProt Q6UX04, sequence (Q6UX04 whole entry, looked up): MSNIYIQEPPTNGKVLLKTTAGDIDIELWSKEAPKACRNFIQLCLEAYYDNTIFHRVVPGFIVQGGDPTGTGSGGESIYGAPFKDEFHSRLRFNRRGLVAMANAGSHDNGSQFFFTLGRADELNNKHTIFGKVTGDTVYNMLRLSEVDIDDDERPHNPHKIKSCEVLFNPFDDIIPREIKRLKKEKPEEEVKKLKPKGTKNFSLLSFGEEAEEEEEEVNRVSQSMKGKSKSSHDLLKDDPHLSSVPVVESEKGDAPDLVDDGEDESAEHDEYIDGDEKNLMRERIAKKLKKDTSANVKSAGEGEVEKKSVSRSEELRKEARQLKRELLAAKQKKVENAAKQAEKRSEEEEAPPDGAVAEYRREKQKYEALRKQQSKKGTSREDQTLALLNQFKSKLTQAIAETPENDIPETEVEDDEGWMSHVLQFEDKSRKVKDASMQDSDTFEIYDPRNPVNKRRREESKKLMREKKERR
UniProt Q9NZN4, sequence (Q9NZN4 whole entry, looked up): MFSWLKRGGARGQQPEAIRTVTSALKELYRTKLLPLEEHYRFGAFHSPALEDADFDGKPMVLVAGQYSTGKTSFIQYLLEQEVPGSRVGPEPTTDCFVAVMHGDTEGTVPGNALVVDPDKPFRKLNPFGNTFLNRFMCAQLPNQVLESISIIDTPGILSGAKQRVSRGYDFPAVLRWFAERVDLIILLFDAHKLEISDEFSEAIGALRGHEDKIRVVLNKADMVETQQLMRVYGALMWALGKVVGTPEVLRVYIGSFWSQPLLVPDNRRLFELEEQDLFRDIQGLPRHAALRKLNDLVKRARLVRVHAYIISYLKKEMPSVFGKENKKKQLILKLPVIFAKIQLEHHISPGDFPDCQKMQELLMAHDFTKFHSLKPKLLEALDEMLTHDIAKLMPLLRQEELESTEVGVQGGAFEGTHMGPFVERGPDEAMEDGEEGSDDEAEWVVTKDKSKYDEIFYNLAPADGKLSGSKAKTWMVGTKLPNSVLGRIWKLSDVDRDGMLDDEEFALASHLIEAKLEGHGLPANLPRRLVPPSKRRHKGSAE
UniProt Q9NQI0, sequence (Q9NQI0 whole entry, looked up): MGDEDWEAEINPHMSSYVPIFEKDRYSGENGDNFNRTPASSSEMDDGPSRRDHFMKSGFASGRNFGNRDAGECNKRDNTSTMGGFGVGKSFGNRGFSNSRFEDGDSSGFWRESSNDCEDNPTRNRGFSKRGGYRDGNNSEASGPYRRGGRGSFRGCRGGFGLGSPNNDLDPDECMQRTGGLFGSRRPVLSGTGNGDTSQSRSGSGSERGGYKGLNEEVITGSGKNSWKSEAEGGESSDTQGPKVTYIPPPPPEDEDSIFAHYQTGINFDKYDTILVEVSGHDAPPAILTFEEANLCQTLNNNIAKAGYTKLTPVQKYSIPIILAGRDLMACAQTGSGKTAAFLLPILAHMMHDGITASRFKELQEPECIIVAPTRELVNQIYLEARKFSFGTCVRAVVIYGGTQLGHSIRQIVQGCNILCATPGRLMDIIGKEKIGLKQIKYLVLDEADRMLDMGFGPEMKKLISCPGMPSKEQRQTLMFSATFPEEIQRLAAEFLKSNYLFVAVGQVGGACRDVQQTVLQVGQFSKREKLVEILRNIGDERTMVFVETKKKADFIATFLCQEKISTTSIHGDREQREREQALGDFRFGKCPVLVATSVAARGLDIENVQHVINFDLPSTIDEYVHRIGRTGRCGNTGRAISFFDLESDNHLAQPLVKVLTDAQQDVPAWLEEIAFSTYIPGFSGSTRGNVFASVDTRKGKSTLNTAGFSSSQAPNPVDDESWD
UniProt Q15075, sequence (Q15075 whole entry, looked up): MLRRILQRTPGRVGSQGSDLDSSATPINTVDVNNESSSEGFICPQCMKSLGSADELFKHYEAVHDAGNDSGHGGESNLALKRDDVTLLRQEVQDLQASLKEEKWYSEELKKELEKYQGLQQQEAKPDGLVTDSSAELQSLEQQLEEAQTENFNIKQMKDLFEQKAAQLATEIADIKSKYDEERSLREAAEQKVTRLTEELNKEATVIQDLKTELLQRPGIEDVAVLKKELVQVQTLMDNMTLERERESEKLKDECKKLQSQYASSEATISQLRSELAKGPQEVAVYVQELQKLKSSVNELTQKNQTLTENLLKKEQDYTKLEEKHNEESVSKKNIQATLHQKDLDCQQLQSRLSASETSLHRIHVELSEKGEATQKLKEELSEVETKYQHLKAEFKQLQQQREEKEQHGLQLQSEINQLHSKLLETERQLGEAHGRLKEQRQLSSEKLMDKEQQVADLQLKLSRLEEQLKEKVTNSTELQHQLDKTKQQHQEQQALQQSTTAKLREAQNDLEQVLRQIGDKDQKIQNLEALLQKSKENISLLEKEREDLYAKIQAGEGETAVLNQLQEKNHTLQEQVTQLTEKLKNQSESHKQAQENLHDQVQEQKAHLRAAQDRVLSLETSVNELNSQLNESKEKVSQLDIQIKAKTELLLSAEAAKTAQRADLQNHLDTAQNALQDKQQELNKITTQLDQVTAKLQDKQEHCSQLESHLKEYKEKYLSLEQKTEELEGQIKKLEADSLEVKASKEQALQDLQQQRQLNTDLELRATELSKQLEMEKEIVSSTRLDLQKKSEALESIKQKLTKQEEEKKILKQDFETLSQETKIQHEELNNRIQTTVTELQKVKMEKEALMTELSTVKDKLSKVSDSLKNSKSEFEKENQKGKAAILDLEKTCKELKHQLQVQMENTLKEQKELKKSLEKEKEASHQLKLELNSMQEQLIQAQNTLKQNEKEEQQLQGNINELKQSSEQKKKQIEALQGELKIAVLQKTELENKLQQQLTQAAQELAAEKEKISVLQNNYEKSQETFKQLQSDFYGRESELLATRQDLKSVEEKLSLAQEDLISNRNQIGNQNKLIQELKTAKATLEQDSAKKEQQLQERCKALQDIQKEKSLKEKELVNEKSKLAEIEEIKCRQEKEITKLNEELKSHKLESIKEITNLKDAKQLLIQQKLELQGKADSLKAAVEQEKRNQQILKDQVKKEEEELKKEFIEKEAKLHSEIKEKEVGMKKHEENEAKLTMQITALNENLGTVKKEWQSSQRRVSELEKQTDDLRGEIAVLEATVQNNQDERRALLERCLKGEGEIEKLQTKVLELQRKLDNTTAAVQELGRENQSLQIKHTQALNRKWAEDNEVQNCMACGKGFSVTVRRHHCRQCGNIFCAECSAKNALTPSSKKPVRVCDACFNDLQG
UniProt Q8NBA8, sequence (Q8NBA8 whole entry, looked up): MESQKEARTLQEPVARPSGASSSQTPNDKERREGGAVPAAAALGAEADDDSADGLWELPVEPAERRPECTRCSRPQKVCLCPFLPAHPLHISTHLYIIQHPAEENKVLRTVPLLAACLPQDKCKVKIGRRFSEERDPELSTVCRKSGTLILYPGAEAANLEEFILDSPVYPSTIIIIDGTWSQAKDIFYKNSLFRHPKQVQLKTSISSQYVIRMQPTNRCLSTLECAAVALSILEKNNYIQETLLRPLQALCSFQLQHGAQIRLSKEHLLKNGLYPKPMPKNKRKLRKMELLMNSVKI
UniProt Q01780, sequence (Q01780 whole entry, looked up): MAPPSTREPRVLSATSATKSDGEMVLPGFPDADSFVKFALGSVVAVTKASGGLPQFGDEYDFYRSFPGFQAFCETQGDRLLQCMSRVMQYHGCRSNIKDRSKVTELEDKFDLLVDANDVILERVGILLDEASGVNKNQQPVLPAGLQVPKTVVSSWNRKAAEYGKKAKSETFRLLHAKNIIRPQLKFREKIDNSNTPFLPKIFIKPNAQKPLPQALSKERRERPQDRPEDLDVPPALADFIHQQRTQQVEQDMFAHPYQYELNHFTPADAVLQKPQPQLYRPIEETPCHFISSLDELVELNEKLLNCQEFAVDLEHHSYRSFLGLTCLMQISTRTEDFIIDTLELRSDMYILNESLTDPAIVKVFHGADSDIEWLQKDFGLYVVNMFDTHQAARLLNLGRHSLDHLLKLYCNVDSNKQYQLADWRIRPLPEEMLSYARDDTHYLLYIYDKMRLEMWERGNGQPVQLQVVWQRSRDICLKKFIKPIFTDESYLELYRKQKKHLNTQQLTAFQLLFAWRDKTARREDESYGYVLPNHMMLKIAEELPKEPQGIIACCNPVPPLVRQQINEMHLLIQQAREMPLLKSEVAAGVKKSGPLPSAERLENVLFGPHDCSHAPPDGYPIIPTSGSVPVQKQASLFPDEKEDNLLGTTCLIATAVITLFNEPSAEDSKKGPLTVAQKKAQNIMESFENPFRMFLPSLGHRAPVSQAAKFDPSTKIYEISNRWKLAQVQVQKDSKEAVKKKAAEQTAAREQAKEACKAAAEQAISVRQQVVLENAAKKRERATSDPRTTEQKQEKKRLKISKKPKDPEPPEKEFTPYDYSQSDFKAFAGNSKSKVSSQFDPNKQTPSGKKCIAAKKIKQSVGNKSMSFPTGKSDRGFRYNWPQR
UniProt P24534, sequence (P24534 whole entry, looked up): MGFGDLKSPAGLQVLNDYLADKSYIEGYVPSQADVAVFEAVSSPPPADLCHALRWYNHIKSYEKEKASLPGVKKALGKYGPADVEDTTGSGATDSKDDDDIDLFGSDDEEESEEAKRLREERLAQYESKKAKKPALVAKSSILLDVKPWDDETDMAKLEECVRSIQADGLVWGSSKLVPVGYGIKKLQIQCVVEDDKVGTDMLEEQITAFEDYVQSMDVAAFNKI

log2 fold change, inactive:
CTNNB1 (UniProt P35222) -0.212, EEA1 (UniProt Q15075) -0.005, DHCR7 (UniProt Q9UBM7) -0.045, EDRF1 (UniProt Q3B7T1) -0.036, DDX5 (UniProt P17844) -0.019, EEF1B2 (UniProt P24534) 0.038, DNAJB12 (UniProt Q9NXW2) 0.01, DHPS (UniProt P49366) -0.003, DDX4 (UniProt Q9NQI0) 0.276, EHBP1 (UniProt Q8NDI1) -0.082, DCAF16 (UniProt Q9NXF7) 0, E2F4 (UniProt Q16254) 0.02, DNAJC7 (UniProt Q99615) -0.034, CTSB (UniProt P07858) 0.008, FADS3 (UniProt Q9Y5Q0) 0.035, EIF4E isoform 2 (UniProt P06730) 0.062, ELOVL5 isoform 2 (UniProt Q9NYP7) 0.063, DTWD1 (UniProt Q8N5C7) 0.039, CTSC (UniProt P53634) -0.047, CYP24A1 (UniProt Q07973) 0.019, CUTA isoform 2 (UniProt O60888) -0.027, DNAH5 (UniProt Q8TE73) -0.039, DTWD2 (UniProt Q8NBA8) 0.127, ELAC1 (UniProt Q9H777) 0.069, EHD2 (UniProt Q9NZN4) -0.038, DIP2A (UniProt Q14689) -0.128, EXOSC10 (UniProt Q01780) 0.1, CWC27 (UniProt Q6UX04) -0.019, EXOC8 (UniProt Q8IYI6) -0.013, CUX1 isoform 2 (UniProt Q13948) -0.019, DSN1 (UniProt Q9H410) -0.044, EHBP1L1 (UniProt Q8N3D4) -0.013, DPYSL2 (UniProt Q16555) -0.015, FAF2 (UniProt Q96CS3) -0.015
